Only some compounds are listed: those with a hit (about 19% of all), similar ones and a draw of the others.
DT40 TDP1 no CPT: qHTS for Inhibitors of human tyrosyl-DNA phosphodiesterase 1 (TDP1): qHTS in cells in absence of CPT | actives 15% (n = 420,000) | DT40 Tdp1-/- hTDP1 cells, no CPT, ATP luminescence, 48 h | AID 686978, 2013 | Potency, µM (top dose mostly 46.2 µM), for the others: top-dose activity change, negative = growth inhibition, usual class: inhibitors; further: potency means the concentration at half of the fitted maximal effect; on the % scale 0 is the no-effect control and ±100 the full control effect; nearly all actives have a fitted effect of over 55% in size
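A cellular qHTS used chicken DT40 cells lacking endogenous Tdp1 but carrying stably transfected human TDP1. Compounds were applied without camptothecin, and cell growth kinetics were judged by ATP-dependent luminescence after ≥48 hr.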
IL1B secr inh: qHTS for Inhibitors of Inflammasome Signaling: IL-1-beta AlphaLISA Primary Screen. THP-1 LPS/ATP IL-1B secretion, AlphaLISA, 16 h; stronger effect = lower value. activity change, % at 57.5 µM. actives 4.7% (n = 360,000). AID 743279, 2014; in the data active means activity change below about -50%; inconclusive means mostly about -30% to -49%; further: on the % scale 0 is the no-effect control and ±100 the full control effect
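THP-1 cells pretreated 1 hr with compounds (up to 57.5 uM final), then stimulated with LPS (250 ng/mL final) plus ATP (1.25 mM final); secreted IL-1B measured by AlphaLISA after 16 hr, decreased signal indicating inhibition.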
MCF10A rerep: A quantitative high throughput screen for small molecules that induce DNA re-replication in MCF 10a normal breast cells; MCF 10A DNA re-replication, Hoechst nuclear intensity, 48 h; Potency, µM (doses to about 46.1 µM), for inactives: at the top dose activity, positive = re-replication, actives largely listed as activators; actives 2.9% (n = 350,000); further: potency means the concentration at half of the fitted maximal effect; % of control where 0% means no effect; nearly all actives have a fitted effect of over 50% in size
TDP1 cell CPT: qHTS for Inhibitors of human tyrosyl-DNA phosphodiesterase 1 (TDP1): qHTS in cells in presence of CPT; AID 686979, 2013; chicken DT40 Tdp1-/-;hTDP1 cells + 20 nM CPT, ATP luminescence, 48 h; actives 12% (n = 420,000); Potency, µM (highest dose often 46.2 µM), inactives show at the highest dose activity change, negative = growth inhibition, most hits filed as inhibitors; further: potency means the concentration at half of the fitted maximal effect; on the % scale 0 is the no-effect control and ±100 the full control effect; nearly all actives have a fitted effect of over 55% in size
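Chicken DT40 Tdp1-/- cells stably complemented with human TDP1 were seeded at 400 cells/well in medium containing 20 nM camptothecin, exposed to pin-transferred compounds, and grown at 37 °C for at least 48 hr. Viability was read as ATP luminescence.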
SW480 rereplic: A quantitative high throughput screen for small molecules that induce DNA re-replication in SW480 colon adenocarcinoma cells; actives 1.8% (n = 340,000); AID 624297, 2012; SW480 DNA re-replication, Hoechst DNA content imaging, 48 h; Potency, µM (titrated, usually from 46.1 µM), for the others: at the highest dose re-replication activation, hits mostly activators; further: potency means the concentration at half of the fitted maximal effect; % of control where 0% means no effect; nearly all actives have a fitted effect of over 55% in size
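SW480 cells exposed to compounds for 48 hr at 37 C, 5% CO2, then Hoechst-stained 40 min. Nuclear DNA content imaged by fluorescence scanning (405 nm excitation, 500-530 nm emission); re-replication scored as increased high-intensity nuclei.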
Chronic BCR inh: qHTS Assay to Find Inhibitors of Chronic Active B-Cell Receptor Signaling. ABC-DLBCL IkBa-CBG/CBR reporter, luminescence ratio, 4 h. Potency, µM (doses to about 46.1 µM), inactives show at the highest dose activity change, negative = inhibition, hits mostly inhibitors. actives 0.05% (n = 340,000); active means well fitted inhibition curve with a large enough effect in the signal ratio, with a control signal flat, not every such curve was filed as active; inconclusive means small, poorly fitted or top-dose-only effect, or effect the other way, or a change in a side signal; the % refers to the signal ratio;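 further: potency means the concentration at half of the fitted maximal effect; plate controls were basal doxycycline-induced cells for no effect and cells given 10 µM MG132 for full effect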
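Cell line TMD8 (human ABC DLBCL), stably expressing tet-inducible CBG68-IkBa fusion and CBR; IMDM/0.5% FBS; cpd up to 46 uM; dox induction, 4 h, 37C/5% CO2; dual luminescence; green/red ratio; MG132 control.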
Starred values were filed as active, the others as inactive; ? = inconclusive; / = no result given; ! = a repeat was not active; [ ] = remark or other dose. Unless noted, the call rests on the fitted dose curve; in most records, active means well fitted curve in the direction sought with a large enough effect; inconclusive means small, poorly fitted or top-dose-only effect, or another doubt; inactive means no such curve, though single readings can be large; an effect the other way counts as inactive or inconclusive.

SMILES	DT40 TDP1 no CPT	IL1B secr inh	MCF10A rerep	TDP1 cell CPT	SW480 rereplic	Chronic BCR inh
COc1ccc(C(C)NCCC(c2ccc(OC(C)C)cc2)c2ccccc2OC)cc1 (configuration not stated)	5.8µM*	-98*	23µM*	5.8µM*	?	?
COc1ccc(-c2nc(CSCC(=O)N3CCN(c4cc(Cl)ccc4C)CC3)c(C)o2)cc1	16µM*	/	/	13µM*	/	/
N#CCCN1CCN(C(=S)c2ccc(-c3ccc(Cl)c(Cl)c3)o2)CC1	?	-53*	?	26µM*	14%	-12%
O=C1C(=C(I)I)c2ccccc2-c2ccccc21	4.6µM*	-101*	?	2.6µM*	5.8µM*	/
C[C@@H](NCCCn1cnc2c(OCc3ccccc3)ncnc21)c1cccc2ccccc12	16µM*	-27	?	?	10%	/
CC1(C(=O)NC2CCCCC2)CCC(=O)N1CC(F)(F)F (configuration not stated)	20%	6	/	-1%	/	/
CCCCOc1cc(C)nc(NCc2ccccc2)n1	16µM*	20	?	4.1µM*	?	14%
CCCNC(=O)C1CCC(CNS(=O)(=O)c2ccc3c(c2)CC(C)N3C(C)=O)CC1 (configuration not stated)	?	0	7%	?	?	1%
O=C(c1c2c(nc3ccccc13)C(=O)N(C1CCCCC1)C2)N1CCN(c2ccc(F)cc2)CC1	26µM*	/	/	21µM*	/	/
Cc1nnc(SC(C)C(=O)Nc2ccc(N3CCOCC3)cc2)n1Cc1ccccc1 (configuration not stated)	-2%	-1	?	-1%	?	-4%
Cc1ccc(S(=O)(=O)Nc2ccccc2C(=O)N2CCCCC2C)c(C)c1NS(C)(=O)=O (configuration not stated)	-21%	3	-35%	-12%	-24%	2%
Cc1ccc(S(=O)(=O)NCCC(=O)N2CCN(c3cccc(Cl)c3)CC2)cc1C	?	-1	2%	15µM*	22%	-1%
O=C(NC1CCCC1)c1ccc2c(c1)N(Cc1ccc(F)cc1)CCS2	?	-14	9%	?	-4%	?
O=C1c2ccccc2C(=O)c2c(O)ccc(O)c21	-10%[9.04 µM]	/	/	-6%[9.04 µM]	/	/
Cc1cccc(NC(=O)CNC(=O)CN2C(=O)NC3(CCc4ccccc43)C2=O)c1C (configuration not stated)	-6%	-6	1%	0%	-1%	1%
CNC(=O)c1c(NC(=O)c2cccc(C)c2)sc2c1CCC2	?	/	10%	?	?	?
Cc1ccc(Nc2nc(C)c(NC(=O)c3ccc(C)cc3)c(Nc3ccc(C)cc3)n2)cc1	4.6µM*	/	/	6.5µM*	/	/
COC(=O)C1=C(O)/C(=C\c2ccc(CNC(=O)C(=O)Nc3ccc(C)cc3)o2)N=C1C	?	21	-1%	?	21%	?
N#Cc1ccc(N/N=C/c2cn(-c3ccccc3)nc2-c2ccccc2)c([N+](=O)[O-])c1	8.2µM*	11	2%	3.7µM*	/	-1%
CCOC(=O)c1cc(S(=O)(=O)N2CCN(c3ccc(C)cc3C)CC2)[nH]n1	21µM*	/	/	9.2µM*	/	/
O=C(NCCCOc1ccc([N+](=O)[O-])cc1Cl)OCc1ccccc1	-25%	?	9%	-29%	-3%	/
CC(=O)Nc1ccc(NC(=O)c2cc(-c3cc(C)cc(C)c3O)n[nH]2)cc1	16µM*	-5	10%	12µM*	-24%	?
O=C(Nc1ccccc1)c1nc[nH]c1C(=O)Nc1ccccc1F	12µM*	5	/	?	/	/
COC(=O)c1ccc(NC(=O)CC2C(=O)N(c3cccc(OC)c3)C(=O)N2Cc2ccco2)cc1 (configuration not stated)	?	/	/	16µM*	/	/
O=C(COc1ccccc1)Nc1ccc2[nH]ncc2c1	?	6	1%	5%	-6%	-1%
SMILES	DT40 TDP1 no CPT	IL1B secr inh	MCF10A rerep	TDP1 cell CPT	SW480 rereplic	Chronic BCR inh
CCOc1cc(NC(=S)Nc2ccccc2)c(OCC)cc1NC(=O)c1ccccc1	26µM*	-1	19%	18µM*	13%	17%
COc1ccc(NC(=O)CCc2c(C)nn(-c3ccc(N4CCCC4)nn3)c2C)cc1Cl	16µM*	/	/	?	/	/
Cc1ccc(S(=O)(=O)N(C(=O)c2ccco2)c2cc3sc(=O)oc3c3ccccc23)cc1	2.6µM*	6	?	5.2µM*	3%	?
Cc1ccc(C(=O)NCCCN2CCOCC2)c(Cl)c1	0%	-1	-2%	-30%	2%	0%
CCc1ccc(S(=O)(=O)NCCc2csc3nc(-c4ccccc4)nn23)s1	23µM*	/	/	21µM*	/	?
O=C1C=C(c2ccccc2Oc2ccccc2)C[C@@H](c2ccc(F)cc2)C1	?	-25	/	?	/	/
O=C(COC(=O)C12CC3CC(CC(Br)(C3)C1)C2)Nc1c(F)cccc1F	5%	11	3%	-22%	24%	?
C=CCOc1cccn2c(N(C=O)Cc3ccc(OC)cc3)c(CC)nc12	12µM*	45	/	18µM*	/	/
O=C(Cn1c(=O)n(Cc2ccco2)c(=O)c2sc3ccccc3c21)Nc1ccc(F)cc1F	10µM*	/	/	?	/	/
CC1CCCCN1S(=O)(=O)c1cc2c3c(c1)CC(=O)N3CCC2 (configuration not stated)	?	/	/	-18%	/	2%
c1ccc(C2=Nc3ccccc3OC2)cc1	11µM*	14	2%	18µM*	-5%	?
O=C(CN1C(=O)CCC1=O)Nc1nc(-c2ccccn2)cs1	-7%	-22	9%	?	-3%	?
CNC(=S)N1N=C(c2ccc(C)cc2)CC1c1ccc(Cl)cc1 (configuration not stated)	10µM*	-11	15%	13µM*	1%	26%
CCOc1ccc(-c2nnc(-c3ccncc3)o2)cc1OCC	?	-25	3%	-9%	-4%	-1%
Cc1ccc(C(=O)c2oc3ccccc3c2NC(=O)c2cc(-c3ccc(Cl)cc3)on2)cc1	-4%	/	/	10%	/	/
O=C(O)C1CC(Br)C(Br)CC1C(=O)O (configuration not stated)	-27%	12	/	-9%	/	/
O=C(CCCOc1ccccc1)Nc1cc(S(=O)(=O)N2CCOCC2)ccc1N1CCOCC1	?	-15	-1%	?	-1%	0%
